GSH bead fluor – compound fluoresces at 488/530 nm on GSH beads | GSH beads flow cytometry, compound fluorescence 488/530 nm; hits give high values | fluorescence (KMESF) at 10 µM | 190,000 compounds, 0.25% hits | AID 1776; in the data active = fluorescence above about 89;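 also: glutathione beads carrying GST-tagged Bcl family fusion proteins plus one bare bead set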
RGS8-Gao reg – modulates binding of RGS8 to human Galphao; P09471; multiplexed bead flow cytometry; actives lie on both sides; response (percent of control binding), % at 10 µM; 220,000 compounds, 0.34% hits; AID 1423; in the data active = response below about 60% or above about 140%; inactive = in between;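 also: Galphao activated as the GDP aluminium fluoride complex binding bead-coupled RGS8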
Target sequence (P09471 whole entry, looked up): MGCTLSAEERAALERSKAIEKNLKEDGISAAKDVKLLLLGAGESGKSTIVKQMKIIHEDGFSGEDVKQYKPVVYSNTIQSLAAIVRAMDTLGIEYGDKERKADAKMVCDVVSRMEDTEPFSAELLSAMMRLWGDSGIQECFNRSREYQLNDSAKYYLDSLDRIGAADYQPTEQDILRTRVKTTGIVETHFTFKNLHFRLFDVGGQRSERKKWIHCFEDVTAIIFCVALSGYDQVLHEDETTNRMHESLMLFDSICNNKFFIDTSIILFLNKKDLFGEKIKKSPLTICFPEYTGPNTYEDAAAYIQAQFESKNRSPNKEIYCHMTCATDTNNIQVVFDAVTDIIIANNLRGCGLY
Avidin bead fluor – compound fluoresces at 488/530 nm on avidin beads. AID 1775. fluorescence (KMESF) at 10 µM. compound fluorescence 488/530 nm, flow cytometry; hits give high values. 220,000 compounds, 0.38% hits; in the data active = fluorescence above about 47
RGS16-Gao HTS – RGS16-Galphao interaction regulator (human); binding response (% of control), % at 10 µM; O15492+P09471; bead-based flow cytometry RGS16-Galphao binding, fluorescence; actives lie on both sides; 220,000 compounds, 0.38% hits; call rule not given here;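 also: Galphao activated by GDP with aluminum fluoride before binding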
RGS7-Gao – regulators of human RGS7-Galphao interaction. Multiplexed bead flow cytometry, RGS7-Galphao binding; actives lie on both sides. P09471. 220,000 compounds, 0.35% hits. binding response (% of control), % at 10 µM; in the data active = binding response below about 49% or above about 150%; inconclusive = no clear call, values can overlap the other calls; inactive = in between;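 also: fluorescent Galphao held in activated GDP-AlF4 state binding bead-coupled RGS7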
RGS4-Gao reg – human RGS4-Galphao interaction regulation. AID 1415. P09471. binding response (% of control), % at 10 µM. 220,000 compounds, 0.33% hits. Multiplexed bead flow cytometry, RGS4-Galphao binding; actives lie on both sides; in the data active = binding response below about 49% or above about 150%; inactive = in between;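 also: fluorescent Galphao activated with aluminum fluoride binding bead-coupled RGS4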
A number is an active result; - = inactive; ? = inconclusive; . = no result shown. An excerpt weighted towards active compounds, which were near 1.2% of everything screened.

SMILES	GSH bead fluor	RGS8-Gao reg	Avidin bead fluor	RGS16-Gao HTS	RGS7-Gao	RGS4-Gao reg
CCN=C1S/C(=C\c2ccc(OC)c(OCC)c2)C(=O)N1CC	106	-	-	-	-	-
COc1ccc(CNC(=O)C/C(C)=N/NC(=O)c2cnccn2)cc1	-	-	-	-	-	-
COc1ccc2nc(N/C(N)=N/C(=S)Nc3cccc(C)c3)nc(C)c2c1	-	.	.	.	.	.
Cc1c(Cl)c(C(=O)NC2C3CC4CC(C3)CC2C4)nn1C (configuration not stated)	-	.	.	.	.	.
CCN(CC)S(=O)(=O)c1cccc(NC(=O)COC(=O)c2ccc(Br)o2)c1	255	-	-	-	-	-
CSc1nc2ccc(NS(=O)(=O)c3ccc4c(c3)OCCO4)cc2s1	262	-	-	-	-	-
C=CCNC(=S)N(CC)c1cccc2ccccc12	-	-	-	-	-	-
CC(C)c1ccc(NC(=O)COC(=O)C2=COCCO2)cc1	-	-	-	-	-	-
COc1ccc(Cc2nc(-c3ccc(Cl)cc3)no2)cc1	-	-	-	-	-	-
Cc1cc(C)n2nc3nc(N4CCCC4)nc(-c4ccccc4)c3c2n1	-	-	58	-	-	-
CCCOC(=O)c1ccc(NC(=O)c2ccccc2OC)cc1	-	-	-	-	-	-
Cc1nnc(Cl)c2nn(-c3ccccc3F)c(C)c12	-	-	-	-	-	-
CCCNC(=O)Nc1nccs1	-	-	57	-	-	-
O=C(/C=C/c1ccc(O)cc1)c1ccccc1	.	-	-	-	?	-
CC(=O)Nc1ccc(-c2nnn(CC(=O)Nc3ccc4c(c3)OCO4)n2)cc1Cl	-	-	-	-	?	-
O=C(CSc1cccc(C(F)(F)F)c1)N1CCN(S(=O)(=O)c2ccccc2)CC1	265	-	-	-	-	-
COc1ccc(NC(=S)N2CCCC2)cc1OC	-	-	-	-	-	-
O=C(CN1CCOCC1)NCc1ccccc1	-	-	62	-	-	-
N#Cc1nccnc1S(=O)(=O)c1cccs1	.	-	-	-	?	-
O=C1C2CCCN2C(c2cccc(Br)c2)N1c1ccc(F)cc1 (configuration not stated)	-	-	48	-	-	-
Cc1ccc(/C=N/NC(=O)Cn2nnc(N)n2)o1	.	-	-	-	?	-
C/C(O)=C(\N=Nc1cc(C)ccc1O)C(N)=O	-	-	-	-	-	-
COCCCNC(=O)c1ccc(CS(=O)(=O)c2ccc(OC)cc2)o1	-	-	-	-	-	-
COc1ccc(OC)c(C(=O)CSc2nc3ccccc3n2CC(=O)NC(C)(C)C)c1	270	-	-	-	-	-
CCC(Sc1ccc(C(=O)O)cc1)C(=O)O (configuration not stated)	-	-	50	-	-	-
SMILES	GSH bead fluor	RGS8-Gao reg	Avidin bead fluor	RGS16-Gao HTS	RGS7-Gao	RGS4-Gao reg
CCOC(=O)c1ccc2nc(C)c(CCC(C)=O)c(Cl)c2c1	-	11	-	8.4	19	19
CC(=O)/C(CN1CCCCC1)=N\O	-	-	85	-	-	-
Cc1onc(-c2c(Cl)cccc2Cl)c1NC(=O)N(C)N	.	-	49	-	?	-
COC(=O)c1sc2nc(CN3CCOCC3)nc(N3CCOCC3)c2c1C	-	-	-	-	-	-
Cc1ccc(/C=C2\CCC3=C2OC(N)=C(C#N)C3c2ccc(C)cc2)cc1 (configuration not stated)	-	-	66	-	-	-
COc1cccc(CSc2nnc(C(F)(F)F)n2Cc2ccc(F)cc2)c1	-	11.8	-	0.4	11.7	19.6
CCCCNC(=O)NNC(=O)c1cc(C)on1	.	-	-	-	?	-
CC(=O)N1CCC2(CC1)C(C#N)=C(N)OC1=C2C(=O)CC(C)(C)C1	-	-	51	-	-	-
CCc1nnc(NC(=O)CCN2C(=O)CCC2=O)s1	264	-	-	-	-	-
O=C1CCCC(O)=C1C1C2=C(CCCC2=O)OC2=C1C(=O)CCC2	-	-	-	-	-	-

Screening results from PubChem BioAssay.
